Experimental data: PubChem BioAssay (NCATS)
Results filed as inconclusive are left out. The source made the active and inactive calls. The call rests on the fitted dose curve; in most records, active means well fitted curve in the direction sought with a large enough effect; inconclusive means small, poorly fitted or top-dose-only effect, or another doubt; inactive means no such curve, though single readings can be large; an effect the other way counts as inactive or inconclusive.

Legend:
[1] = MultiTox-Fluor Cytotoxicity Assay - LYMP1-001 - Dead Cells (AID 946); conditions: LYMP1-001 lymphoblastoid cells, dead-cell protease fluorescence; series mostly up to 92.2 µM
Outline: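 Cytotoxicity as increased dead-cell protease fluorescence (bis-AAF-R110, 485/520 nm), read 60 min after MultiTox-Fluor reagent. Human lymphoblastoid line exposed 16 h; Hill-fitted AC50, with DMSO as 0% and 15 uM tetraoctylammonium bromide as 100%.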

[2] = MultiTox-Fluor Cytotoxicity Assay - LYMP1-001 - Live Cells (AID 947); conditions: LYMP1-001 lymphoblastoid cells, live-cell protease fluorescence viability; series mostly up to 92.2 µM
[3] = Cell Viability - LYMP1-002 - Assay at 16 hr (AID 948); conditions: LYMP1-002 lymphoblastoid cell viability; series mostly up to 92.2 µM
Outline: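 LYMP1-002 human lymphoblastoid cells, 2500/well; 5 hr 37 C; cpd 16 hr 37 C; CellTiter-Glo 30 min RT; luminescence (ATP). Concentration-response, Hill-fit AC50. Pos ctrl tetraoctylammonium bromide.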

[4] = MultiTox-Fluor Cytotoxicity Assay - LYMP1-002 - Live Cells (AID 955); conditions: LYMP1-002 lymphoblastoid live-cell protease fluorescence viability; series mostly up to 46.1 µM;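 further: cells exposed to compound for 16 hours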
Outline: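 Cells were seeded at 2500 per well and incubated 5 hr. Compounds were then added for 16 hr at 37 C, followed by MultiTox-Fluor reagent for 60 min at room temperature and fluorescence reading of viable-cell protease signal.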

[5] = MultiTox-Fluor Cytotoxicity Assay - LYMP1-002 - Dead Cells (AID 960); conditions: LYMP1-002 lymphoblastoid cells, dead-cell protease fluorescence; series mostly up to 46.1 µM; further: nearly all actives have a fitted effect of over 60% in size
Outline: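 Cells were plated, rested 5 hr, then treated with compound dilution series for 16 hr at 37 C. After adding substrate reagent and 60 min at room temperature, dead-cell protease fluorescence gave concentration-response curves fitted by the Hill equation.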

[6] = MultiTox-Fluor Cytotoxicity Assay - LYMP1-003 - Dead Cells (AID 961); conditions: LYMP1-003 lymphoblastoid cells, dead-cell protease fluorescence; series mostly up to 92.2 µM; further: nearly all actives have a fitted effect of over 70% in size
Outline: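 Dead-cell protease release, detected as bis-AAF-R110 fluorescence at 485/520 nm, was measured in LYMP1-003 cells after 16 h compound treatment at 37 C. AC50 values came from Hill-modeled qHTS curves normalized to DMSO (0%) and 15 uM tetraoctylammonium bromide (100%).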

[7] = MultiTox-Fluor Cytotoxicity Assay - LYMP1-003 - Live Cells (AID 962); conditions: LYMP1-003 lymphoblastoid cells, MultiTox-Fluor live-cell protease fluorescence; series mostly up to 92.2 µM;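 further: cells exposed to compound for 16 hours at 37 °C; cytotoxic hits lower the live-cell protease signal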
Outline: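 Acute cytotoxicity is scored as a drop in live-cell protease activity in human lymphoblastoid LYMP1-003 cells after 16 hr compound exposure at 37 C. AC50 values come from Hill-equation modelling of concentration-response data.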

[8] = Cell Viability - LYMP1-003 - Assay at 24 hr (AID 963); conditions: LYMP1-003 lymphoblastoid cell viability; series mostly up to 92.2 µM
Outline: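 Cytotoxicity is scored as a concentration-dependent fall in ATP-linked luciferase signal in human lymphoblastoid LYMP1-003 cells treated 24 hr at 37 C in complete culture medium.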

[9] = Cell Viability - LYMP1-003 - Assay at 40 hr (AID 964); conditions: LYMP1-003 lymphoblastoid viability; series mostly up to 92.2 µM; further: nearly all actives have a fitted effect of over 60% in size
Outline: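 Luminescent ATP signal (CellTiter-Glo) served as the viability read-out after 40 hr compound treatment of human lymphoblastoid LYMP1-003 cells at 37 C. Decreases in ATP were fitted with the Hill equation to give AC50.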

[10] = Cell Viability - LYMP2-003 (AID 965); conditions: LYMP2-003 lymphoblastoid cell viability; series mostly up to 92.2 µM;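 further: cells exposed to compounds for 24 h before reading; nearly all actives have a fitted effect of over 50% in size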
Outline: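 CellTiter-Glo luminescence (cellular ATP) after 24 h compound exposure at 37 C in complete medium; 2500 cells/well, 5 h settling beforehand. Concentration-response fitted to standard Hill equation for AC50. Tetraoctylammonium bromide served as positive control.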

[11] = Cell Viability - LYMP2-004 (AID 966); conditions: LYMP2-004 lymphoblastoid cell viability, qHTS; series mostly up to 92.2 µM; further: nearly all actives have a fitted effect of over 65% in size
Outline: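 qHTS cytotoxicity: human lymphoblastoid line, 24 hr compound treatment, 37 C, complete medium. Viability read as cellular ATP via luciferase luminescence; tetraoctylammonium bromide served as positive control.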

[12] = Cell Viability - LYMP2-005 (AID 967); conditions: LYMP2-005 lymphoblastoid cell viability; series mostly up to 92.2 µM
Outline: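 Steps: seed 2500 LYMP2-005 cells/well, incubate 5 h at 37 C, add compound, incubate 24 h at 37 C, add CellTiter-Glo, wait 30 min at RT, read luminescence. Concentration-response data fitted to Hill equation for AC50.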

[13] = Cell Viability - LYMP2-009 (AID 968); conditions: LYMP2-009 lymphoblastoid cell viability; series mostly up to 92.2 µM; further: nearly all actives have a fitted effect of over 55% in size
[14] = Cell Viability - LYMP2-013 (AID 970); conditions: LYMP2-013 lymphoblastoid cells viability; series mostly up to 92.2 µM; further: nearly all actives have a fitted effect of over 55% in size
Outline: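 Cytotoxicity is scored as a concentration-dependent drop in intracellular ATP in human lymphoblastoid cells after 24 hr compound exposure at 37 C. ATP is quantified by luciferase luminescence, and AC50 values come from Hill-equation modeling.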

[15] = Cell Viability - LYMP2-015 (AID 971); conditions: LYMP2-015 lymphoblastoid cell viability; series mostly up to 92.2 µM; further: nearly all actives have a fitted effect of over 55% in size
Outline: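 Cells are seeded at 2500 per well and incubated 5 hr at 37 C. Compounds are added across a concentration series for 24 hr at 37 C. CellTiter-Glo is added, and luminescence is read after 30 min at room temperature.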

[16] = Cell Viability - LYMP2-017 (AID 972); conditions: LYMP2-017 lymphoblastoid cell viability; series mostly up to 92.2 µM; further: nearly all actives have a fitted effect of over 55% in size
Outline: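 Cytotoxicity is scored as a concentration-dependent drop in cellular ATP in a human lymphoblastoid line after 24 hr treatment at 37 C. Values are AC50s from Hill-equation modelling.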

[17] = Cell Viability - LYMP2-019 (AID 973); conditions: LYMP2-019 lymphoblastoid cell line viability; series mostly up to 92.2 µM; further: nearly all actives have a fitted effect of over 55% in size
Outline: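 Cytotoxicity is scored as a concentration-dependent drop in cellular ATP after cells (2500/well) receive compound for 24 hr at 37 C. Tetraoctylammonium bromide serves as positive control.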

[18] = Cell Viability - LYMP2-021 (AID 974); conditions: LYMP2-021 lymphoblastoid cells viability; series mostly up to 92.2 µM
Outline: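 Loss of cellular ATP, measured with a luciferase-based CellTiter-Glo readout, serves as the toxicity signal in human lymphoblastoid cells treated for 24 hours at 37 C. Potency is reported as AC50 from a standard Hill model.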

[19] = Cell Viability - LYMP2-023 (AID 975); conditions: LYMP2-023 lymphoblastoid cell viability; series mostly up to 92.2 µM; further: nearly all actives have a fitted effect of over 55% in size
Outline: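 Steps: seed 2500 human lymphoblastoid cells per well, incubate 5 hr at 37 C, add compound for 24 hr at 37 C, add CellTiter-Glo, hold 30 min at room temperature, read luminescence. AC50 derived by Hill modelling.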

[20] = Cell Viability - LYMP2-011 (AID 969); conditions: LYMP2-011 lymphoblastoid cells viability; series mostly up to 92.2 µM; further: nearly all actives have a fitted effect of over 60% in size
Outline: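 In this qHTS cytotoxicity format, compounds are tested across concentrations on human lymphoblastoid cells in complete medium for 24 hours at 37 C. Viability is taken as cellular ATP measured by luciferase luminescence.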

Measured: Potency

NC=O
not listed: [20]
inactive: all other assays above

CC1CCCO1 (stereo not given)
not listed: [18]
inactive: all other assays above

Cc1ccc2ncccc2c1
not listed: [16]
inactive: all other assays above

CCCC=O
not listed: [18]
inactive: all other assays above

CC(C)Nc1ccccc1
not listed: [20]
inactive: all other assays above

O=C1CCCCC1
not listed: [20]
inactive: all other assays above

NC(=O)c1cccc([N+](=O)[O-])c1
not listed: [20]
inactive: all other assays above

CC(=O)CC(C)C
not listed: [18]
inactive: all other assays above

CC(C)(C)OC=O
not listed: [17] | [18]
inactive: all other assays above

CC(C=O)Cc1ccc(C(C)(C)C)cc1 (stereo not given)
inactive: all assays above

CCOC(=O)OCC
not listed: [20]
inactive: all other assays above

Cc1ccc(C)o1
inactive: all assays above

Cc1ccc(C#N)cc1
not listed: [18]
inactive: all other assays above

C=CCCCC
not listed: [16]
inactive: all other assays above

O=C(O)c1ccc(CO)o1
not listed: [16] | [17] | [18]
inactive: all other assays above

O=C(O)c1ccc(C(=O)O)cc1
not listed: [20]
inactive: all other assays above

C=Cc1ccccc1C=C
not listed: [20]
inactive: all other assays above

COc1ccc(OC)cc1
not listed: [18]
inactive: all other assays above

ON=C1CCCCC1
not listed: [15]
inactive: all other assays above

NC(=O)c1ccccc1[N+](=O)[O-]
not listed: [20]
inactive: all other assays above

CC(O)COC(C)(C)C (stereo not given)
inactive: all assays above

CC1(N)CCC(C(C)(C)N)CC1 (stereo not given)
not listed: [16]
inactive: all other assays above

CC(C)CO
inactive: all assays above

CCCCC(CC)C(=O)O (stereo not given)
not listed: [20]
inactive: all other assays above

C=CC(=O)NC(C)C
inactive: all assays above

CC(=O)OCCC(C)C
inactive: all assays above

CCCC(Cl)CCCC(Cl)CCC(Cl)CCC(Cl)CCC(Cl)CCCC(Cl)CCC (stereo not given)
inactive: all assays above

CC(CCl)OC(C)CCl (stereo not given)
not listed: [11]
inactive: all other assays above

CCCCCCO
not listed: [8]
inactive: all other assays above
